Publication PMC5540273 (PLoS ONE, 2017)

Legend:
Conditions in all cases: concentration: 1 μM, replicates: in singlicate; n = 1
[1] = system: PDPK1
[2] = system: PFTAIRE2
[3] = system: T1, PFTK1
T1 construct: gene CDK14

[4] = system: PHKG1
[5] = system: PHKG2
[6] = system: PIK3C2B
[7] = system: PIK3C2G
[8] = system: PIK3CA
[9] = system: PIK3CB
[10] = system: PIK3CD
[11] = system: PIK3CG
[12] = system: T2, PIK4CB
T2 construct: gene PI4KB

[13] = system: PIKFYVE
[14] = system: PIM1
[15] = system: PIM2
[16] = system: PIM3
[17] = system: PIP5K1A
[18] = system: PIP5K1C
[19] = system: PIP5K2B
[20] = system: T3, PIP5K2C
T3 construct: gene PIP4K2C
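Also: KINOMEscan kinase panel screen.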

SMILES | %Inh [1] [%] | %Inh [2] [%] | %Inh [3] [%] | %Inh [4] [%] | %Inh [5] [%] | %Inh [6] [%] | %Inh [7] [%] | %Inh [8] [%] | %Inh [9] [%] | %Inh [10] [%] | %Inh [11] [%] | %Inh [12] [%] | %Inh [13] [%] | %Inh [14] [%] | %Inh [15] [%] | %Inh [16] [%] | %Inh [17] [%] | %Inh [18] [%] | %Inh [19] [%] | %Inh [20] [%]
Cc1nnc(-c2ccc3ncn(-c4ccc(S(C)=O)cc4)c3c2)o1 (stereo not shown) | 0 | 12 | 14 | 0 | 0 | 0 | 0 | 0 | 2 | 38 | 0 | 0 | 19 | 4 | 1 | 11 | 0 | 18 | 5 | 55
CCC(=O)c1c(-c2ccccc2)c2cc(Cl)ccc2c(=O)n1Cc1cc(S(C)(=O)=O)n(CCC(C)(C)O)n1 | 0 | 0 | 12 | 18 | 0 | 41 | 52 | 32 | 26 | 36 | 17 | 0 | 0 | 15 | 2 | 16 | 0 | 0 | 20 | 0
COc1cc(Nc2nccc(N3CCC(NC(=O)C4COc5ccccc5O4)C3)n2)cc(OC)c1OC (stereo not shown) [GSK1379761] | 2 | 2 | 26 | 12 | 18 | 10 | 0 | 0 | 0 | 42 | 0 | 0 | 21 | 0 | 0 | 0 | 51 | 0 | 6 | 89
CN(C)c1cc(-c2ccc3c(N)n[nH]c3c2)nc(N)n1 [GSK2219329] |  | 0 | 11 | 0 | 0 | 0 | 0 | 0 | 0 | 0 | 0 | 0 | 0 | 14 | 0 | 0 | 0 | 19 | 0 | 0
Cc1cc(Nc2nc(-c3cccc(C)n3)nc3ccccc23)ccn1 [GW872411] | 0 | 0 | 10 | 0 | 0 | 0 | 0 | 0 | 0 | 0 | 0 | 0 | 53 | 0 | 0 | 0 | 2 | 0 | 0 | 0
Nc1ncnc2c1ncn2-c1cccc2ccccc12 [SKF-97184] | 0 | 0 | 1 | 0 | 0 | 7 | 0 | 2 | 0 | 0 | 3 | 0 | 40 | 0 | 32 | 0 | 0 | 11 | 0 | 0
Cc1cccc(-c2cc(-c3c[nH]nc3-c3ccccn3)ccn2)c1 [GW679395] | 0 | 1 | 11 | 0 | 0 | 1 | 0 | 0 | 0 | 0 | 0 | 0 | 0 | 20 | 0 | 0 | 35 | 54 | 0 | 39
COc1cc(Nc2nccc(N3CCC(NC(=O)C(C)c4ccc(Cl)cc4)C3)n2)cc(OC)c1OC (stereo not shown) [GSK1379757] | 0 | 11 | 6 | 0 | 0 | 10 | 0 | 6 | 0 | 0 | 2 | 0 | 0 | 0 | 0 | 0 | 42 | 35 | 3 | 79
O=C(NCc1cccs1)c1cc(C(=O)c2c(Cl)cccc2Cl)c[nH]1 [GW823670] | 0 | 0 | 55 | 2 | 0 | 0 | 0 | 0 | 0 | 0 | 0 | 0 | 0 | 5 | 0 | 0 | 34 | 0 | 4 | 0
O=C1NC(=O)C(c2ccccc2)=C1Nc1cccc(O)c1 [SB-390534] | 0 | 10 | 0 | 0 | 0 | 2 | 4 | 0 | 0 | 0 | 5 | 22 | 0 | 0 | 0 | 0 | 5 | 0 | 13 | 0
